High-throughput results as filed in PubChem.
S1P2 antag: human S1P2 receptor antagonists, primary screen, cell-based | Sphingosine 1-phosphate receptor 2 (Homo sapiens), O95136 | cell-based S1P2 antagonist assay, inhibition at 5 uM | inhibition, % at 5 µM | actives 0.21% (n = 97,000); in the data active means inhibition above about 45%;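 further: CRE beta-lactamase reporter cells expressing human S1P2 stimulated with S1P; 0% = agonist at EC80 alone and 100% = agonist plus reference antagonist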
GALR2 ag: GALR2 receptor agonists, primary screen, cell-based. Galanin receptor type 2 (Homo sapiens), O43603. GALR2-expressing cells, agonist activation read-out. activation, % (test concentration not listed). actives 0.48% (n = 140,000). AID 803, 2007; in the data active means activation above about 5%, passing the limit was not always enough;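 further: 0% = vehicle buffer wells and 100% = reference agonist at full effect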
Target sequence (O43603 whole entry, looked up): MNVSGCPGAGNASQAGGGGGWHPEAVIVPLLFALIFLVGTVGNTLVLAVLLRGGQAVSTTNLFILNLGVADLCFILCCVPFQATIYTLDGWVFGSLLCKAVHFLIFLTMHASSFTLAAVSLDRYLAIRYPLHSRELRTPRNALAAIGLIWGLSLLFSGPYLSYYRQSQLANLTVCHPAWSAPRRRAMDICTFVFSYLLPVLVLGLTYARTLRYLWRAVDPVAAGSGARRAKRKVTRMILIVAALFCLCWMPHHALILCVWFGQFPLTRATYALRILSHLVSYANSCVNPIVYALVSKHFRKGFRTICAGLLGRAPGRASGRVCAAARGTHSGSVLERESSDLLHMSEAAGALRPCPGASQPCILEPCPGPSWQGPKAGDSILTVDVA
S1P2 ag: S1P2 receptor agonists, primary screen, cell-based | AID 729, 2007 | actives 0.46% (n = 97,000) | activation, % at 4.5 µM | S1P2-expressing cell line, agonist reporter read-out | Sphingosine 1-phosphate receptor 2 (Homo sapiens), O95136; in the data active means activation above about 16%;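 further: 0% = vehicle low control and 100% = maximal reference agonist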
PostGolgi ctrl: growth inhibition of yeast control strain, primary screen, counter-screen for post-Golgi transport modulator project | efflux-deficient yeast background strain, growth absorbance A615, 16 h | inhibition, % at 10 µM | actives 5% (n = 98,000)
GALR2 blocker: GALR2 antagonists in receptor-expressing cells, primary screen. Galanin receptor type 2 (Homo sapiens), O43603. inhibition, % at 4 µM. antagonist mode. actives 0.39% (n = 140,000); in the data active means inhibition above about 27%;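 further: cells stimulated with galanin 1-16 at roughly its EC80; 0% = agonist challenge control and 100% = basal control without agonist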
PostGolgi yeast: phenotypic screen on post-Golgi transport, primary screen; inhibition, % at 10 µM; AID 739, 2007; actives 0.9% (n = 98,000); post-Golgi transport phenotypic cell assay;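 further: yeast cells grown in 1536-well plates; yeast grown about 18 h at 30C before absorbance read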
* marks the source's active call; other numbers are inactive results. Many of the other results were omitted from the sample, so hits are more common in it than they were. Unless noted, no stated cut-off is given here; in the data, active means inhibition above about 30%; inactive means the rest.

Screening CCOC(=O)c1ccc(N=c2sc(C(=O)OC)cc(=O)n2C2CC2)cc1 returned S1P2 antag 28, GALR2 ag 0, S1P2 ag -6, PostGolgi ctrl 33*, GALR2 blocker -8 and PostGolgi yeast 5.
Screening Nc1cc(=O)[nH]c(SCc2nnnn2-c2ccc(Cl)cc2)n1 returned GALR2 ag -1 and GALR2 blocker 2.
NNC(=O)Cn1c(SCc2ccccc2)nc2ccccc21 was read as S1P2 antag 1, GALR2 ag -3, S1P2 ag -3, PostGolgi ctrl -1, GALR2 blocker 3 and PostGolgi yeast 8.
CC/C(=N/N=C(\CC)c1ccccc1)c1ccccc1 was read as GALR2 ag -1 and GALR2 blocker 10.
`COC(=O)c1ccc(/C=N/OCC(=O)NC2CCCCCCC2)cc1` gave S1P2 antag -5, GALR2 ag -4, S1P2 ag -6, PostGolgi ctrl 20, GALR2 blocker -4 and PostGolgi yeast 5.
Screening Cc1cccc(-c2noc(CN(C(=O)c3ccc(Br)o3)C(C)C)n2)c1 returned S1P2 antag -1, GALR2 ag -2, S1P2 ag -2, PostGolgi ctrl 33*, GALR2 blocker -4 and PostGolgi yeast -2.
Screening COc1ccc2c(c1)nc(SCC(=O)c1cccs1)n2C returned S1P2 antag 14, GALR2 ag -1, S1P2 ag -3, PostGolgi ctrl 0, GALR2 blocker -1 and PostGolgi yeast -5.
`CCOCCCNC(=O)C(c1ccc(C)cc1)N(Cc1cccs1)C(=O)CNC(C)=O` (configuration not stated) gave GALR2 ag -2 and GALR2 blocker 8.
`COc1cc2[nH]c3c(N4CCN(c5ccccn5)CC4)ncnc3c2cc1OC` gave S1P2 antag 27, GALR2 ag -2, S1P2 ag 5, PostGolgi ctrl 11, GALR2 blocker 17 and PostGolgi yeast -7.
For CCCCC(=O)/C=C/n1c(=S)oc2ccccc21 the results were GALR2 ag 1 and GALR2 blocker -8.
`COCC(C)NC(=O)CCS(=O)(=O)c1nc(-c2ccc(OC)cc2)cc(C(F)(F)F)n1` (configuration not stated) gave GALR2 ag 0, PostGolgi ctrl 12, GALR2 blocker 4 and PostGolgi yeast 3.
For c1ccc(N(c2ccccc2)c2nc(-n3ccnc3)nc(-n3ccnc3)n2)cc1 the results were S1P2 antag -23, GALR2 ag 0, S1P2 ag 11, PostGolgi ctrl 104*, GALR2 blocker -6 and PostGolgi yeast 100*.
For CC(=O)c1cccc(NC(=O)CCS(=O)(=O)c2cccc3nsnc23)c1 the results were S1P2 antag -5, GALR2 ag 0, S1P2 ag 1, PostGolgi ctrl 33*, GALR2 blocker -3 and PostGolgi yeast -2.
For CC(NC(=O)c1ccccc1NC(=O)CSc1nnnn1C)c1ccccc1 (configuration not stated) the results were S1P2 antag 14, GALR2 ag -3, S1P2 ag -8, PostGolgi ctrl 33*, GALR2 blocker 2 and PostGolgi yeast 20.
`Cc1ccc(C2CCN(C(=O)Nc3ccccc3)C2)cc1` (configuration not stated) gave S1P2 antag 0, GALR2 ag -3, S1P2 ag -7, PostGolgi ctrl 42*, GALR2 blocker 12 and PostGolgi yeast 7.
CCOC(=O)N1CCN(C(=O)c2cnc(Nc3ccccc3OC)c3ccccc23)CC1 was read as GALR2 ag 7.0*, PostGolgi ctrl -5, GALR2 blocker 12 and PostGolgi yeast 0.
For N#Cc1ccc(-c2ccc(OCC(O)Cn3nnc4ccccc43)cc2)cc1 (configuration not stated) the results were S1P2 antag 3, GALR2 ag -1, S1P2 ag -2, PostGolgi ctrl 35*, GALR2 blocker 8 and PostGolgi yeast -2.
For O=C(NCCC(=O)N1CCN(c2ncccn2)CC1)c1ccccc1Cl the results were S1P2 antag -4, GALR2 ag -2, S1P2 ag -2, PostGolgi ctrl -6, GALR2 blocker -16 and PostGolgi yeast -4.
For Cc1ccc(Cl)cc1NC(=O)COC(=O)C1CCCC1 the results were GALR2 ag -1, PostGolgi ctrl 11, GALR2 blocker -2 and PostGolgi yeast 1.
`Cc1ccc(OCCCCn2cnc3ccccc32)c(C)c1` gave S1P2 antag 6, GALR2 ag 1, S1P2 ag -3, PostGolgi ctrl 32*, GALR2 blocker -13 and PostGolgi yeast -4.
Screening C=CCNC1=C(Cl)C(=O)N(c2ccccc2Cl)C1=O returned S1P2 antag 15, GALR2 ag -1, S1P2 ag -2, PostGolgi ctrl 34*, GALR2 blocker -8 and PostGolgi yeast -3.
Cc1noc(C)c1S(=O)(=O)N(CC(=O)N1CCCCCC1)c1ccc(C(C)C)cc1 was read as S1P2 antag 11, GALR2 ag 1, S1P2 ag -4, PostGolgi ctrl 32*, GALR2 blocker -3 and PostGolgi yeast -1.
For O=C(/C=C/c1cccc(Cl)c1)c1nc2ccccc2[nH]1 the results were S1P2 antag -16, GALR2 ag -1, S1P2 ag 1, PostGolgi ctrl 93*, GALR2 blocker -1 and PostGolgi yeast 100*.
Screening CN(C)CC(C)(C)CNS(=O)(=O)c1cccc(Cl)c1Cl returned S1P2 antag -2, GALR2 ag 0, S1P2 ag 1, PostGolgi ctrl 11, GALR2 blocker -23 and PostGolgi yeast 0.
For O=C(N1CCCCC1)C1(c2ccccc2)CCOCC1 the results were S1P2 antag 11, GALR2 ag 0, S1P2 ag -7, PostGolgi ctrl 12, GALR2 blocker 5 and PostGolgi yeast -1.
`O=C(N/N=C/c1ccco1)c1cc(-c2ccc3ccccc3c2)n[nH]1` gave S1P2 antag -7, GALR2 ag -3, S1P2 ag -5, PostGolgi ctrl 43*, GALR2 blocker -7 and PostGolgi yeast 13.
FC(F)(F)c1nnc(-c2ccccc2)nc1Oc1ccc(Cl)cc1Cl was read as S1P2 antag 8, GALR2 ag -1, S1P2 ag -6, PostGolgi ctrl 34*, GALR2 blocker -3 and PostGolgi yeast 8.
Cc1cccc(C(=O)O/N=C2\CCCc3ccccc32)c1 was read as S1P2 antag 2, GALR2 ag -2, S1P2 ag -3, PostGolgi ctrl 10, GALR2 blocker -8 and PostGolgi yeast 6.
